Read-out in experiment [1]: Monocyte Chemoattractant Protein-1 (MCP1), CCL2 (gene 6347)
Nature of the experiment: BSK_SAg_MCP1: BioMAP Diversity Plus: SAg Assay for Monocyte Chemoattractant Protein-1 (MCP1) Biomarker Activity (AID 2283090). The conditions noted are these: primary human HUVEC with PBMC; actives raise or lower the signal. Put shortly: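 MCP-1 levels in the endothelial–PBMC SAg co-culture were quantified by ELISA at 24 h post-dosing; both increases and decreases versus DMSO scored. Cytotoxicity monitored by SRB total protein in parallel cultures.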

Read-out in experiment [2]: E-selectin (Homo sapiens) (UniProt P16581)
Nature of the experiment: BSK_SAg_Eselectin: BioMAP Diversity Plus: SAg Assay for Eselectin Biomarker Activity (AID 2283091). Particulars: primary human HUVEC with PBMC; actives raise or lower the signal. In short, it runs like this:
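Co-culture: HUVEC + PBMC. Dose compound; 24 h. ELISA for E-selectin. Bidirectional fit vs DMSO.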

Read-out in experiment [3]: Monokine induced gamma interferon (MIG), CXCL9 (gene 4283)
Nature of the experiment: BSK_SAg_MIG: BioMAP Diversity Plus: SAg Assay for Monokine induced gamma interferon (MIG) Biomarker Activity (AID 2283092). Particulars: primary human HUVEC with PBMC; actives raise or lower the signal. Put shortly: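 Measures CXCL9 protein by ELISA in a human vascular primary-cell co-culture (umbilical vein endothelium with PBMC) 24 h after chemical addition. Activity is scored up or down from the DMSO control.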

Experiment [4] is described as follows: BSK_SAg_PBMCCytotoxicity: PBMC Cytotoxicity Assessment in the BioMAP Diversity Plus: SAg Assay (AID 2283093).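 Further: PBMC viability measured as Alamar Blue reduction fluorescence at 546/580 nm; fitted both ways against DMSO so a hit may be loss or gain of signal.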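 On AC50: PBMC superantigen activated with SEB plus TSST-1 one hour after compound addition.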 Particulars: primary human HUVEC with PBMC. Put shortly: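 HUVEC/PBMC co-culture; PBMC exposed to chemical 1 h before SEB and TSST-1 activation (20 ng/mL each), incubated 90 h, then Alamar Blue 6 h, fluorescence 546/580 nm. Bidirectional fit versus DMSO baseline.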

Read-out in experiment [5]: Interleukin-8 (IL8), CXCL8 (gene 3576)
Nature of the experiment: BSK_SAg_IL8: BioMAP Diversity Plus: SAg Assay for Interleukin-8 (IL8) Biomarker Activity (AID 2283094). Particulars: primary human HUVEC with PBMC; actives raise or lower the signal. Put shortly: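 Human umbilical vein endothelial cells co-cultured with PBMC, stimulated with superantigen; IL-8 measured by ELISA 24 h after chemical dosing. Bidirectional fitting versus DMSO; SRB staining in parallel cultures tracks cytotoxicity.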

Experiment [6] is described as follows: BSK_SAg_Proliferation: Cell Proliferation Assessment in the BioMAP Diversity Plus: SAg Assay (AID 2283095). Particulars: primary human HUVEC with PBMC. Put shortly:
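Human umbilical vein endothelial cells co-cultured with PBMC; sulforhodamine B total-protein staining (0.1% SRB after 10% TCA fixation, absorbance 560 nm) at 96 h in sub-confluent culture. Fitted bidirectionally against DMSO.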

The nature of experiment [7]: BSK_SAg_SRB: Viability Assessment in the BioMAP Diversity Plus: SAg Assay (AID 2283096).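 Further: cells read one day after compound addition; hits may be either gain or loss of signal compared with DMSO.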 Particulars: primary human HUVEC with PBMC. Put shortly: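 Human umbilical vein endothelial cells co-cultured with PBMC, read 24 h after compound dosing. Total protein measured by sulforhodamine B staining (0.1% SRB after 10% TCA fixation, absorbance 560 nm); bidirectional fit versus DMSO baseline.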

Experiment [8] addresses Cytochrome P450 2C19 (Homo sapiens) (UniProt P33261). Nature of the experiment: NVS_ADME_hCYP2C19: NovaScreen (NVS) CYP450-related Enzyme Activity (ADME) Assay for human CYP2C19 (AID 2283113; active means hit-call score of the fitted dose curve at least 0.9, where 1 is the maximum;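 further: potency for inhibition seen as loss of fluorescent signal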). In short, it runs like this:
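Fluorescence intensity was measured 1 hour after chemicals were added to insect-cell-derived recombinant CYP2C19 with fluorogenic substrate. Decreased signal versus acetonitrile control was taken as reduced enzyme activity; initial testing used 10 uM in duplicate.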

The target in experiment [9] is human CYP2C9, CYP2C9 (gene 1559) (UniProt P11712). Nature of the experiment: NVS_ADME_hCYP2C9: NovaScreen (NVS) CYP450-related Enzyme Activity (ADME) Assay for human CYP2C9 (AID 2283108; active means hit-call score of the fitted dose curve at least 0.9, where 1 is the maximum). Put shortly: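 Recombinant human CYP2C9 expressed in SF9 cells, fluorogenic substrate, fluorescence read 0.75 h after dosing. Chemicals first run in duplicate at 10 uM, with actives followed in concentration series; loss of signal versus acetonitrile baseline.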
Chain of human CYP2C9, CYP2C9 (gene 1559) (P11712 whole entry, looked up): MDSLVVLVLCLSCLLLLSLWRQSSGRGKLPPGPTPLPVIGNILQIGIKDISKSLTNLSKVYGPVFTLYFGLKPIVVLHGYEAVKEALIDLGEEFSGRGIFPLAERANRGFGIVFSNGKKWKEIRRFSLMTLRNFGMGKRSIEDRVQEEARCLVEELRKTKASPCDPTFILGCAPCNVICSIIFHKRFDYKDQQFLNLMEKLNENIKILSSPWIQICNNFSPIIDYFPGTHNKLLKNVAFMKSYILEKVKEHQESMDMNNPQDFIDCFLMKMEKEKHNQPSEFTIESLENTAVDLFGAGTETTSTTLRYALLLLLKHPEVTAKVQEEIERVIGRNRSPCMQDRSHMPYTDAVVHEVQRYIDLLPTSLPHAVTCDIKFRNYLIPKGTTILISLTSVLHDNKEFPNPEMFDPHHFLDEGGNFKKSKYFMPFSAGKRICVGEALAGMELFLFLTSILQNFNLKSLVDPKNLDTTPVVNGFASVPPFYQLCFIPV

The target of experiment [10] is human CYP2D6, CYP2D6 (gene 1565) (UniProt P10635). Nature of the experiment: NVS_ADME_hCYP2D6: NovaScreen (NVS) CYP450-related Enzyme Activity (ADME) Assay for human CYP2D6 (AID 2283107; active means hit-call score of the fitted dose curve at least 0.9, where 1 is the maximum). Put shortly:
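Insect-cell recombinant enzyme + fluorogenic substrate, cell-free; 1 h incubation; fluorescence intensity readout. Acetonitrile = neg. ctrl/baseline. Single-point 10 uM, duplicate; follow-up concentration series.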

Experiment [11] addresses guinea pig Leukotriene D4 Receptor (LTD4), CYSLTR1 (gene 100135514) (UniProt Q2NNR5). Nature of the experiment: NVS_GPCR_gLTD4: NovaScreen (NVS) G Protein-Coupled Receptor Assay for guinea pig Leukotriene D4 Receptor (LTD4) (AID 2283248; active means hit-call score of the fitted dose curve at least 0.9, where 1 is the maximum). Put shortly:
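Radioligand displacement on guinea pig lung membranes, 1 h incubation, filtration and scintillation counting; DMSO as negative control. Duplicate 25 uM primary screen, then singleton concentration-response up to 50 uM.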

For experiment [12], the target named is Cytochrome P450 3A4 (Homo sapiens) (UniProt P08684). Nature of the experiment: NVS_ADME_hCYP3A4: NovaScreen (NVS) CYP450-related Enzyme Activity (ADME) Assay for human CYP3A4 (AID 2283110; active means hit-call score of the fitted dose curve at least 0.9, where 1 is the maximum). In short, it runs like this:
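Cell-free recombinant enzyme expressed in insect cells; fluorescent substrate turnover read after 0.33 h, acetonitrile as negative control. Primary screen in duplicate at 10 uM, actives then tested in concentration series.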

Experiment [13] has as its target human Phosphodiesterase 10 (PDE10), PDE10A (gene 10846) (UniProt Q9Y233). Nature of the experiment: NVS_ENZ_hPDE10: NovaScreen (NVS) Enzymatic Assay for human Phosphodiesterase 10 (PDE10) (AID 2283195; active means hit-call score of the fitted dose curve at least 0.9, where 1 is the maximum). Put shortly:
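Recombinant human PDE10 with fluorescent substrate, 1 h, product separated by electrophoretic mobility shift. Loss of enzyme activity fitted against DMSO; initial screen 25 uM in duplicate, actives run to 50 uM maximum.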

In experiment [14] the target is human Matrix Metalloproteinase-9 (MMP9), MMP9 (gene 4318) (UniProt P14780). Nature of the experiment: NVS_ENZ_hMMP9: NovaScreen (NVS) Enzymatic Assay for human Matrix Metalloproteinase-9 (MMP9) (AID 2283190; active means hit-call score of the fitted dose curve at least 0.9, where 1 is the maximum;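 further: cell-free recombinant MMP9 protease activity read by fluorescent substrate signal; active means inhibition seen as loss of fluorescence signal versus DMSO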). Put shortly: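 Inhibition was scored as loss of fluorescence signal against DMSO controls. The recombinant protease was exposed to chemicals for 1 hour before reading; initial testing used 25 uM in duplicate.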
Chain of human Matrix Metalloproteinase-9 (MMP9), MMP9 (gene 4318) (P14780 whole entry, looked up): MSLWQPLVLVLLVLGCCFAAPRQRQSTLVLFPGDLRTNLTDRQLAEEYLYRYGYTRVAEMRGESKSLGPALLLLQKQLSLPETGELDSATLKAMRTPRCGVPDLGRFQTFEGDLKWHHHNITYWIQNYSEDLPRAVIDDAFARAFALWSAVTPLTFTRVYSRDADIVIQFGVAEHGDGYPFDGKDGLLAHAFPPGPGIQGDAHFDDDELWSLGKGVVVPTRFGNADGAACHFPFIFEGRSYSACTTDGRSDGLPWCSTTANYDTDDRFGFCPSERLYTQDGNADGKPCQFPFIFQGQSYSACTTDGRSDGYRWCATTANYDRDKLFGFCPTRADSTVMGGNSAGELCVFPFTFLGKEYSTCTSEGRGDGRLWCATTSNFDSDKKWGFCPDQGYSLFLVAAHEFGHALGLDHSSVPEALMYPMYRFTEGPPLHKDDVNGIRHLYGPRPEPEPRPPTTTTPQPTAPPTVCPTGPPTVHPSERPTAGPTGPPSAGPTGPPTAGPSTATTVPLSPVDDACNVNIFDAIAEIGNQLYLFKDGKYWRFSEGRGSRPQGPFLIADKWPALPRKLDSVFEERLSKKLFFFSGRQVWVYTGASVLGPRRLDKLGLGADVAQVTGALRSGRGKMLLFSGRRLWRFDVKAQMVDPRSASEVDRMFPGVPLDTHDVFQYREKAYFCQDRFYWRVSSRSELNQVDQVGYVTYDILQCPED

Experiment [15] has as its target human Caspase 5 (CASP5), CASP5 (gene 838) (UniProt P51878). Nature of the experiment: NVS_ENZ_hCASP5: NovaScreen (NVS) Enzymatic Assay for human Caspase 5 (CASP5) (AID 2283137; active means hit-call score of the fitted dose curve at least 0.9, where 1 is the maximum). In short, it runs like this:
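Recombinant human caspase 5 expressed in E. coli, fluorogenic substrate, fluorescence read 2 h after dosing. Single-point 25 uM duplicate screen, then concentration-response to maximum 50 uM for actives; DMSO baseline.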

The target of experiment [16] is human Phosphoinositide 3-kinase alpha (PI3Ka), PIK3CA (gene 5290) (UniProt P42336). Nature of the experiment: NVS_ENZ_hPI3Ka: NovaScreen (NVS) Enzymatic Assay for human Phosphoinositide 3-kinase alpha (PI3Ka) (AID 2283196; active means hit-call score of the fitted dose curve at least 0.9, where 1 is the maximum). In short, it runs like this:
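Chemicals were first screened at 25 uM in duplicate, then hits were run as concentration series up to 50 uM. Enzyme activity was measured by fluorescence after mobility-shift separation, with loss of signal relative to DMSO taken as activity.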

Results filed as inconclusive are left out. Calls of active or inactive are those of the source. How the source made its calls, unless noted: active means hit-call score of the fitted dose curve at least 0.9, where 1 is the maximum; inactive means score below 0.9.

Chain of human CYP2D6, CYP2D6 (gene 1565) (P10635 whole entry, looked up): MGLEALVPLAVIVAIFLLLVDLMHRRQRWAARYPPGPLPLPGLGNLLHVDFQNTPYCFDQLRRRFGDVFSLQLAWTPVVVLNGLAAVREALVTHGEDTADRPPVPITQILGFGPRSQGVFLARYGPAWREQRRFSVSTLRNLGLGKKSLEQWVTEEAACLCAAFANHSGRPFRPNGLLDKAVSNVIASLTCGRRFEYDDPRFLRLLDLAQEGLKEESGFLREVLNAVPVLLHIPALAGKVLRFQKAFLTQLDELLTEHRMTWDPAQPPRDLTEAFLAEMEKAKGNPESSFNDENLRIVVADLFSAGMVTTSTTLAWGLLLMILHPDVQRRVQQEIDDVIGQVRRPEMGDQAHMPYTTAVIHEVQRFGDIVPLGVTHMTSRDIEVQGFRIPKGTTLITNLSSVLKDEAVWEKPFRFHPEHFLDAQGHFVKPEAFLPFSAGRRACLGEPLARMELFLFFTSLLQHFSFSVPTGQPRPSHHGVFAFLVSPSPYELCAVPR
Chain of E-selectin (Homo sapiens) (P16581 whole entry, looked up): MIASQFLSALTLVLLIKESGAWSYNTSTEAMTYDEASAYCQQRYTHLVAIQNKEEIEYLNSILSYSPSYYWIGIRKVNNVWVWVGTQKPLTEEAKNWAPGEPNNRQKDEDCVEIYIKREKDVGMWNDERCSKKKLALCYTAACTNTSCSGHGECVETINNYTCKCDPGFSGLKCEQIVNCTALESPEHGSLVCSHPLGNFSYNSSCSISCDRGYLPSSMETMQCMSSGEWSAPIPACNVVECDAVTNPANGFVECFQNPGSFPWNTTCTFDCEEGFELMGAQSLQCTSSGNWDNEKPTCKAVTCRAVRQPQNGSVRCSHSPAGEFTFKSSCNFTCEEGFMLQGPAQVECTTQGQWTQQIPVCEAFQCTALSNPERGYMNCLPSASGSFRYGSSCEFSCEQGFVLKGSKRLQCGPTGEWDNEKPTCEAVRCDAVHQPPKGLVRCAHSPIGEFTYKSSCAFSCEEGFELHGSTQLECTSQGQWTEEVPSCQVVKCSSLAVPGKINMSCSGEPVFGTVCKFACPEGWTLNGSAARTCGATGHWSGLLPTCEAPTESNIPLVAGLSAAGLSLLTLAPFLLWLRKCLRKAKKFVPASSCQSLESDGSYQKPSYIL
Chain of Cytochrome P450 3A4 (Homo sapiens) (P08684 whole entry, looked up): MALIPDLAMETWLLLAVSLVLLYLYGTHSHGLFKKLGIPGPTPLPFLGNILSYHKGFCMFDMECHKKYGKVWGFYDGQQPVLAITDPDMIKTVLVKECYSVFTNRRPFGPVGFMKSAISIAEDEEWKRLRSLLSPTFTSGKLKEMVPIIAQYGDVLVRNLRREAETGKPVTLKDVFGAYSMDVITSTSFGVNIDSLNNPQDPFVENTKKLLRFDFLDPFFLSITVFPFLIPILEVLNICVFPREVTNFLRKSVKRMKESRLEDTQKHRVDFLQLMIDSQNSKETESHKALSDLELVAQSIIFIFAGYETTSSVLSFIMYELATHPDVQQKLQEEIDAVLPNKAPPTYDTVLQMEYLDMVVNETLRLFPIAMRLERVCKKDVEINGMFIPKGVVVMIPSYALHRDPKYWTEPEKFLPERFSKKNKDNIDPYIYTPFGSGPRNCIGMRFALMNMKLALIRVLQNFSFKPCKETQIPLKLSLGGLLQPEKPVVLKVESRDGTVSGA
Chain of human Phosphodiesterase 10 (PDE10), PDE10A (gene 10846) (Q9Y233 whole entry, looked up): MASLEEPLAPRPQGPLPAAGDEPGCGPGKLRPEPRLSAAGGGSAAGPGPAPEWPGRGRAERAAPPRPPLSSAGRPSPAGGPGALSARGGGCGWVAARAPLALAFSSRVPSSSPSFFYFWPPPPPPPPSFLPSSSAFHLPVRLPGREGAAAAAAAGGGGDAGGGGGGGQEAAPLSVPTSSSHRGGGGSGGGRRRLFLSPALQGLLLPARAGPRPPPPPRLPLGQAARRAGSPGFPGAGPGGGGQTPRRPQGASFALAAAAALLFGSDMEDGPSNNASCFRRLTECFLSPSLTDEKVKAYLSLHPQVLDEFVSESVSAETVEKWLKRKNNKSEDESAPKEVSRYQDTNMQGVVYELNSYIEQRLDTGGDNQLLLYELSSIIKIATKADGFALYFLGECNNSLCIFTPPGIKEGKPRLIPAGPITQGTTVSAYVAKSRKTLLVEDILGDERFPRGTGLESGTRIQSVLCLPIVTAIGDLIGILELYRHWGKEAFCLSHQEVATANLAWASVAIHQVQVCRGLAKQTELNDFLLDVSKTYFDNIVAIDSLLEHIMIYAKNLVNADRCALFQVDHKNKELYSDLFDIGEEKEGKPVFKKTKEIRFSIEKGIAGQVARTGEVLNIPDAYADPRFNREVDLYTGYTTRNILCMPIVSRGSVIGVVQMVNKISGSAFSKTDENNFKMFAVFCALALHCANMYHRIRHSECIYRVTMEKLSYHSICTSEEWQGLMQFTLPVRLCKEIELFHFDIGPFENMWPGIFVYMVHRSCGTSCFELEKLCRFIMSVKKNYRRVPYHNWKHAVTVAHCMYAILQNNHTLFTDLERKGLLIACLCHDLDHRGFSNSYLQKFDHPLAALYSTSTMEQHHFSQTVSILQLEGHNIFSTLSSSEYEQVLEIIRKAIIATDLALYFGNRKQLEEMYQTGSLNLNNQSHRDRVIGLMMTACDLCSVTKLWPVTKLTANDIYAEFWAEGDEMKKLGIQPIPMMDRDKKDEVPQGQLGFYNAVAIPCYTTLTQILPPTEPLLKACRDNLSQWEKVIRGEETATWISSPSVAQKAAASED
Chain of guinea pig Leukotriene D4 Receptor (LTD4), CYSLTR1 (gene 100135514) (Q2NNR5 whole entry, looked up): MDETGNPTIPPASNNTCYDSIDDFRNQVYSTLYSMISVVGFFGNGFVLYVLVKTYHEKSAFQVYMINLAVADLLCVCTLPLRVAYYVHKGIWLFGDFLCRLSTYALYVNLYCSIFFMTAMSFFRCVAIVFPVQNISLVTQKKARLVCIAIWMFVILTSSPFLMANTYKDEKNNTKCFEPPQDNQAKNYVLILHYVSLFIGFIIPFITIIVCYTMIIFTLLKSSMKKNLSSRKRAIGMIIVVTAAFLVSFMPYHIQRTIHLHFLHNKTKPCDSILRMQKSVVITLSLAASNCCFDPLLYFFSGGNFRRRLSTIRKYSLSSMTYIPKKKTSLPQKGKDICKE
Chain of human Caspase 5 (CASP5), CASP5 (gene 838) (P51878 whole entry, looked up): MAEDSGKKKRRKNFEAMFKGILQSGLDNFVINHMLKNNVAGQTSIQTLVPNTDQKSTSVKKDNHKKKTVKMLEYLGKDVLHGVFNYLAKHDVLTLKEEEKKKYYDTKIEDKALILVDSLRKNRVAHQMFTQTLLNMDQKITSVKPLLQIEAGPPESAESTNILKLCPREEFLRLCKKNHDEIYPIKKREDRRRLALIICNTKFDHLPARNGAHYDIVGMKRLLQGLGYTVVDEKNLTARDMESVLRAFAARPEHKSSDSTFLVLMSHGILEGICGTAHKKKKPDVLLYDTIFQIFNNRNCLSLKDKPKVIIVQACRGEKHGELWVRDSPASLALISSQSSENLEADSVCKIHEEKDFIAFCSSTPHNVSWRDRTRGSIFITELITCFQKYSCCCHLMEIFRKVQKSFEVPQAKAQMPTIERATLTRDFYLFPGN

`O=S(=O)(OCC(F)F)C(F)(F)F`: the result in experiment [1], in experiment [2], in experiment [3], in experiment [4], in experiment [5] and in experiment [6] was inactive. Also, the outcome in experiment [7] was inactive.
For the molecule `C#C[C@]1(O)CC[C@H]2[C@@H]3CCc4cc(OC)ccc4[C@H]3CC[C@@]21C`, the outcome in [1], in [2], in experiment [3], in experiment [5] and in [7] was inactive. Further, the results for the half-maximal activity concentration (AC50) in experiment [4], in experiment [6] and in [8] were 33.4 µM (active), 30.4 µM (active) and 6.84 µM (active), respectively.
Turning to `CCCCOCCOCCOC(=O)CCCCC(=O)OCCOCCOCCCC`, the result in experiment [1], in experiment [2], in experiment [3], in [4], in [5] and in [6] was inactive. In experiment [7], the result was inactive. The AC50 (usually the midpoint of the concentration-response curve, whichever way the signal moves) was 3.07 µM (active) in [9] and 5 µM (active) in [8].
Consider `O=C(O)C(F)(F)C(F)(F)C(F)(F)F`, for which the outcome in [1], in [2], in [3], in experiment [4], in experiment [5] and in [6] was inactive. The result in [7] was inactive.
Take `FC(F)(F)C(F)(F)C(F)(F)CI`: the result in experiment [1], in experiment [2], in experiment [3], in experiment [4], in [5] and in experiment [6] was inactive. The result in experiment [7] was inactive.
For the molecule `OCC(F)(F)C(F)(F)C(F)(F)C(F)F`, the result in experiment [1], in experiment [2], in experiment [3], in experiment [4], in experiment [5] and in [6] was inactive. The outcome in experiment [7] was inactive.
For the molecule `FC1CC(F)(F)C(F)(F)C1(F)F` (stereo unspecified), the result in experiment [1], in [2], in experiment [3], in experiment [4], in [5] and in experiment [6] was inactive. Also, the outcome in [7] was inactive.
Turning to `CC(CCl)OP(=O)(OC(C)CCl)OC(C)CCl` (stereo unspecified), the outcome in experiment [1], in [2], in [3], in [4], in experiment [5] and in experiment [6] was inactive. In experiment [7], the outcome was inactive.
`C=C(C)C(=O)OCC(F)(F)C(F)(F)C(F)(F)F`: the outcome in experiment [1], in experiment [2], in experiment [3], in experiment [4], in experiment [5] and in experiment [6] was inactive. In experiment [7], the outcome was inactive.
Turning to `Nc1ccc([N+](=O)[O-])cc1O`, the result in experiment [1], in experiment [2], in experiment [3], in experiment [4], in experiment [5] and in experiment [6] was inactive. In addition, the outcome in experiment [7] was inactive. Moreover, the half-maximal activity concentration (AC50) in experiment [10] was 3.87 µM (active); in experiment [9], 3.74 µM (active).
On to `c1ccc(-c2ccccc2-c2ccccc2)cc1`, for which the outcome in [11] was inactive.
For the molecule `CC(=O)Nc1ccc(N=Nc2cc(C)ccc2O)cc1`, the result in experiment [1], in [2], in [3], in experiment [4], in experiment [5] and in experiment [7] was inactive. The outcome in [13] was inactive. Also, the AC50 was 11 µM (active) in [6], 2.96 µM (active) in experiment [10], 5 µM (active) in experiment [12] and 0.00307 µM (active) in [8].
Consider `FC(F)(Br)C(F)(F)C(F)(F)C(F)(F)C(F)(F)C(F)(F)Br`, for which the result in experiment [1], in [2], in experiment [3], in experiment [4], in experiment [5] and in experiment [6] was inactive. For the same molecule, the outcome in experiment [7] was inactive.
Take `O=C(O)C(F)(F)C(F)(F)C(F)(F)C(F)(F)F`: the outcome in [1], in experiment [2], in experiment [3], in experiment [4], in experiment [5] and in experiment [6] was inactive. The outcome in experiment [7] was inactive.
As for `CCCCCC=O`, the half-maximal activity concentration (AC50) in experiment [14] was 1.86 µM (active).
Regarding `CCO[Si](CCC(F)(F)C(F)(F)C(F)(F)C(F)(F)C(F)(F)C(F)(F)F)(OCC)OCC`, the outcome in experiment [1], in [2], in experiment [3], in experiment [4], in experiment [5] and in [6] was inactive. Besides, the outcome in experiment [7] was inactive.
On to `FC(F)(F)C(F)(F)C(F)(F)C(F)(F)C(F)(F)C(F)(F)CCS`, for which the outcome in [1], in experiment [2], in experiment [3], in [4], in experiment [5] and in experiment [6] was inactive. For the same molecule, in experiment [7], the outcome was inactive.
With `Oc1ccc(Nc2ccccc2)cc1`, the AC50 was 20 µM (active) in experiment [1]; 25.1 µM (active) in [2]; 3.57 µM (active) in experiment [4]; 3.84 µM (active) in experiment [6]; 0.451 µM (active) in experiment [9]; 2.86 µM (active) in [8]. Further, the AC50 in [15] is 8.26 µM (active); in [14], 9.97 µM (active). For the same molecule, the result in [3], in [5], in experiment [7], in experiment [10] and in [16] was inactive.
For `CCCCCCCCC(F)(F)C(F)(F)C(F)(F)C(F)(F)C(F)(F)C(F)(F)F`, the outcome in [1], in [2], in [3], in experiment [4], in [5] and in experiment [6] was inactive. In experiment [7], the outcome was inactive.

Source of the values: PubChem BioAssay (EPA / NIEHS).
